Shown are actives, neighbours in structure and some others; about 21% of the full set was active somewhere.
NS1 inh: influenza NS1 inhibition. 270,000 compounds, 0.4% hits. AID 2326. Potency, µM (titrated, usually from 46.1 µM); calls by dose curve; also: actives are rising curves; nearly all actives have a fitted effect of over 50% in size
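OD600 was taken as the measure of yeast growth restored by compound in an NS1-expressing S. cerevisiae strain. Cells had been washed out of glucose medium and diluted 1:100 into galactose -URA medium, pH 6.0.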
Shiga toxin inh: blocks Shiga toxin action in Vero cells | Vero cells, Shiga toxin protein synthesis inhibition reporter | inhibition, % at 38.7 µM | 290,000 compounds, 9.2% hits; in the data active = inhibition mostly above about 28%, no sharp cut-off; inactive = mostly below about 43%
Pf growth 48h: P. falciparum growth inhibition at 48 hours (one generation) | Potency, µM (titrated, usually from 28.7 µM), most hits filed as inhibitors | 310,000 compounds, 5.9% hits | P. falciparum luciferase growth in erythrocytes, 48 h
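Growth was read as firefly luciferase luminescence after a 48 h, 37 C, 5% CO2 exposure of compounds to reporter-bearing P. falciparum cultures (0.1% parasitemia, 2% hematocrit final) in Albumax-supplemented RPMI 1640.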
Cycloheximide cs: affects cycloheximide protein synthesis inhibition readout, counter-screen; cell reporter, cycloheximide protein synthesis inhibition counterscreen; max response, %; 300,000 compounds, 12% hits; AID 2314; in the data active = max response mostly above about 13%, no sharp cut-off; inactive = mostly below about 14%; also: read at 38.3 µM for the half of the compounds with a filed dose
Pf growth 96h: inhibits malaria parasite growth, 96 h; AID 504834; Potency, µM (doses to about 28.7 µM), actives largely listed as inhibitors; 320,000 compounds, 6.9% hits; P. falciparum luciferase reporter growth, 96 h
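Plates of compound plus infected erythrocytes (2% hematocrit, 0.05% parasitemia final) incubate 96 hours, 37 C, 5% CO2. Detection reagent added; reduced luminescence from the parasites' luciferase reporter flags inhibition.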
Each line names hits and unclear results; the compound was inactive in the other large screens. Unless noted, calls follow the shape of the dose curve; as a rule, active = well fitted inhibition curve with a large enough effect; inconclusive = small, poorly fitted or top-dose-only effect, or another doubt; inactive = no such curve, though single readings can be large or run the other way.

COc1ccc(N2Nc3n[nH]c(N)c3N2)cc1	Shiga toxin inh 58, Cycloheximide cs 43
O=C(N/N=C/c1cc(Br)cs1)c1ccc2c(c1)OCCO2	Shiga toxin inh 68, Cycloheximide cs 37
COc1ccc(-c2c(-c3ccc(O)cc3O)n[nH]c2C)cc1OC	NS1 inh inconclusive, Pf growth 96h inconclusive (no result: Pf growth 48h)
CCC1C/C(=C\c2cc(OC)c(OC)cc2OC)C(=O)/C(=C/c2cc(OC)c(OC)cc2OC)C1 (configuration not stated)	Pf growth 48h 5.2µM, Pf growth 96h inconclusive
CCn1cc([N+](=O)[O-])c(C(=O)N2CCCC2)n1	none (no result: Pf growth 96h)
COc1ccc(OC)c(S(=O)(=O)Nc2cc(C)on2)c1	none
CCC(=O)N1CCN(c2ccc(NC(=O)c3ccc(-c4ccccc4)cc3)cc2)CC1	Pf growth 96h inconclusive (no result: Pf growth 48h)
CC(C)CCNC(=O)c1csc2c1CCCCC2	Shiga toxin inh 55, Cycloheximide cs 47 (no result: NS1 inh)
Cn1c(=O)n(/N=C/c2ccccc2)c2ccccc21	Shiga toxin inh 44.5
Cc1c(NC(=S)NC(=O)c2cc3ccccc3o2)c(=O)n(-c2ccccc2)n1C	none
Cc1c(Cl)cccc1N(Cc1ccc(C(=O)O)cc1)S(=O)(=O)c1ccccc1	none
COc1ccc(NC(=S)N2CCc3ccccc3C2)cc1OC	Shiga toxin inh 49 (no result: NS1 inh)
CCOc1ccc(C(=O)NCC2OCCc3ccccc32)cc1 (configuration not stated)	Shiga toxin inh active, Cycloheximide cs 25
Cc1ccc2c(c1)C1C3CCC(C3)C1S(=O)N2 (configuration not stated)	none (no result: NS1 inh)
CCOC(=O)c1c(S(=O)(=O)Nc2ccc(F)cc2Cl)c(C)n(C)c1C	Pf growth 96h inconclusive
Cc1ccc(CNC(=O)c2ccc(N3CCC4(CC3)CC(c3ccccc3)=NO4)c(NC(=O)c3ccc(Br)cc3)c2)cc1	Pf growth 48h inconclusive, Pf growth 96h inconclusive
Cc1c(-c2ccccc2)n[nH]c1C(=O)NN	Shiga toxin inh 97.1, Cycloheximide cs 42.6 (no result: NS1 inh)
C=CCN1C(=O)C(O)(CC(=O)c2ccc(N)cc2)c2ccccc21 (configuration not stated)	Pf growth 96h inconclusive (no result: Pf growth 48h)
CC1(c2ccccc2)NC(=O)N(CC(=O)Nc2ccc(C(N)=O)cc2)C1=O (configuration not stated)	none
O=c1[nH]c2ccc(S(=O)(=O)N3CCN(S(=O)(=O)c4c(F)cccc4F)CC3)cc2[nH]c1=O	none (no result: NS1 inh, Pf growth 48h, Pf growth 96h)
Cc1cccc(N(CC(=O)NCc2ccc3c(c2)OCO3)C(=O)CCC(=O)Nc2ccccn2)c1	Pf growth 48h 13.1µM
Cc1ccc2oc(C(=O)N(Cc3ccncc3)CC3CCCO3)c(C)c2c1 (configuration not stated)	Shiga toxin inh 54, Pf growth 48h inconclusive, Cycloheximide cs 35
Cc1nc(C)c(C(=O)O)c(-c2cccs2)c1C(=O)O	none
CC(C)(C)S(=O)(=O)c1cnc(-c2ccc(Cl)cc2)nc1N	Shiga toxin inh 46.8, Cycloheximide cs 22.2
O=C(/C=C/N1CCOCC1)c1cc2ccccc2o1	Shiga toxin inh 71, Cycloheximide cs 27
CCCCCOc1ccc(Br)cc1/C(C)=N/NC1=NCCN1	Pf growth 48h 5.2µM, Pf growth 96h inconclusive
Cc1nnc(SCC(=O)Nc2ccc(-c3nc4ccccc4s3)cc2)s1	Shiga toxin inh 38, Cycloheximide cs 65, Pf growth 96h inconclusive
O=c1c2c(nc3cc(-c4ccccc4)[nH]n13)CCS2	Shiga toxin inh 75, Cycloheximide cs 43
Cc1cc(O)cc(C)c1Cl	Pf growth 48h 15µM, Pf growth 96h 8.5µM (no result: NS1 inh, Shiga toxin inh, Cycloheximide cs)
CC(=O)Nc1ccc(S(=O)(=O)NCCN2CCNC2=O)cc1Cl	Pf growth 48h inconclusive, Pf growth 96h 7.38µM
COc1ccc(-c2nn(-c3ccccc3)cc2C(=O)N2CCN(S(=O)(=O)c3ccccc3C#N)CC2)cc1	Pf growth 48h inconclusive, Pf growth 96h 9.3µM (no result: NS1 inh, Shiga toxin inh, Cycloheximide cs)
O=C(Nc1cccs1)Nc1ccc(F)cc1F	Cycloheximide cs 20.0, Pf growth 96h inconclusive
COc1ccc(CN(C2CCCC2)S(=O)(=O)c2ccc(-n3cnnn3)c(OC)c2)cc1OC	Pf growth 48h 15µM, Pf growth 96h inconclusive
Cc1cc(C)cc(N2C(=O)C3CC=CCC3C2=O)c1 (configuration not stated)	none
COc1ccc(OCC(=O)N/N=C(\C)CC(=O)Nc2ccc(NC(C)=O)cc2)cc1	Pf growth 96h inconclusive
CC(C)N1CCN(c2ccc(OC[C@H]3CO[C@](Cn4cncn4)(c4ccc(Cl)cc4Cl)O3)cc2)CC1	Pf growth 48h 13.1µM, Pf growth 96h 9.28µM (no result: NS1 inh, Shiga toxin inh, Cycloheximide cs)
C=CCn1c(NCc2ccccc2O)nc2ccccc21	Pf growth 48h inconclusive, Cycloheximide cs 22, Pf growth 96h inconclusive (no result: Shiga toxin inh)
COc1ccc(-c2csc(N)n2)cc1	Shiga toxin inh 58, Cycloheximide cs 37
CC(C)(C)C(=O)Nc1nnc(COc2ccc(Cl)cc2)s1	Shiga toxin inh 38, Cycloheximide cs 25
Cc1nn(-c2ccccc2)c(C)c1NC(=O)COC(=O)c1cc(Br)ccc1O	none (no result: NS1 inh, Shiga toxin inh, Cycloheximide cs)
C=CCN(c1ccccc1)S(=O)(=O)c1cccc(C(=O)OCC(=O)NCCOC)c1	NS1 inh inconclusive
COc1cc(OC)cc(N2C(=O)CSCC2=O)c1	Pf growth 48h 2.6µM
Cc1sc2nc(SCC(=O)NCc3ccco3)n(Cc3ccccc3)c(=O)c2c1C	Pf growth 48h 10µM (no result: Pf growth 96h)
Cc1cc(C)n(CC(=O)N2c3ccccc3Sc3ccc(C(F)(F)F)cc32)n1	Pf growth 48h 10µM, Pf growth 96h inconclusive
CC(C)C(C(=O)Nc1ccc2c(c1)OCO2)N1C(=O)c2ccccc2C1=O (configuration not stated)	none (no result: Pf growth 96h)
COc1ccccc1CN1CC(C(=O)NC2CCOCC2)CCC1=O (configuration not stated)	none
CC(=O)Oc1cccc(N2C(=O)C3CC=CCC3C2=O)c1 (configuration not stated)	none (no result: Pf growth 96h)
Cc1cc(C(=O)OCC(=O)c2cccc([N+](=O)[O-])c2)c2cccc(C)c2n1	Pf growth 48h inconclusive, Pf growth 96h 0.41µM
Cc1ccc(S(=O)(=O)NC(=O)NC2CCCC2)cc1	none (no result: NS1 inh, Shiga toxin inh, Cycloheximide cs)
Cc1ccc2c(c1)c1c3n2CCCN(Cc2ccccc2)C3CCC1 (configuration not stated)	Pf growth 48h 0.928µM (no result: Pf growth 96h)
Cc1ccccc1/C(N)=N/O	none
Cc1cccc(C)c1N=Cc1c(C(F)(F)F)[nH][nH]c1=O	none (no result: NS1 inh)
O=C(CSc1cccc[n+]1[O-])c1cc(Cl)ccc1Cl	Shiga toxin inh 78, Pf growth 48h inconclusive, Cycloheximide cs 28, Pf growth 96h 0.83µM (no result: NS1 inh)
